Source: PubChem BioAssay
CYP2C9 inh – blockers of cytochrome P450 2C9 activity – biochemical, luminescence, ADME assay, primary screen. CYP2C9 Supersomes, luciferin-H conversion. inhibition, % at 5 µM. 96,000 tested, 20% active. AID 777, 2007;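 active = blocking of liver enzyme CYP2C9 beyond about 50% at 5 µM, limit read from the data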
CYP2C19 inh – blockers of cytochrome P450 2C19 activity – biochemical, luminescence, ADME assay, primary screen; CYP2C19 Supersomes, luciferin-H EGE luminescence, 30 min; inhibition, % at 5 µM; 96,000 tested, 21% active;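 active = CYP2C19 inhibition above a set limit at 5 µM in the primary screen, cut at about 50% in these data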
Target sequence (P33261 whole entry, looked up): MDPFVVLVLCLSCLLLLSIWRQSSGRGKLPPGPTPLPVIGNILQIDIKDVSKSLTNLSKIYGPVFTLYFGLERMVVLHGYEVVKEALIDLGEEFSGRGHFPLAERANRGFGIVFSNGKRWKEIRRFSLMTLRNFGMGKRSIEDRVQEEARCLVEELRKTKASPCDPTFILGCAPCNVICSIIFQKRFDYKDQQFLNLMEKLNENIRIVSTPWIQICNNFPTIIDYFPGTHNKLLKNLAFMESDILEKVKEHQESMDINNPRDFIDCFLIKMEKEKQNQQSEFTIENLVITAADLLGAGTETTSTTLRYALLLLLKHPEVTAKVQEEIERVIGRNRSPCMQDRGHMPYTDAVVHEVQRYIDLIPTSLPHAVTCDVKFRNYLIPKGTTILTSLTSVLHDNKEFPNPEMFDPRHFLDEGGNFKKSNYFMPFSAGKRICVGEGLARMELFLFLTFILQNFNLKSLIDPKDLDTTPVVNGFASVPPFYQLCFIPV
CYP2C9 act – human CYP2C9 activators, primary screen, biochemical, luminescence; activation factor at 5 µM; 96,000 tested, 1.4% active; Cytochrome P450 2C9 (Homo sapiens), P11712; recombinant CYP2C9, luciferin-H conversion; active compounds read high; factor 1 = untreated enzyme, 0 = blocked; AID 1024, 2008;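 active = activation factor of 2 or more for CYP2C9 at a 5 µM dose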
PostGolgi ctrl – growth inhibition of yeast control strain, primary screen, counter-screen for post-Golgi transport modulator project. efflux-deficient yeast background strain, growth absorbance A615, 16 h. 98,000 tested, 5% active. inhibition, % at 10 µM
CYP2C19 act – human CYP2C19 activators, primary screen, biochemical, luminescence; Cytochrome P450 2C19 (Homo sapiens), P33261; recombinant CYP2C19, luciferin-H EGE luminescence; active compounds read high; 0 = fully inhibited enzyme, 1 = untreated enzyme; activation factor at 5 µM; 96,000 tested, under 10 active; AID 1025, 2008;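 active = activation factor of at least 2 at 5 µM in the primary screen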
PostGolgi yeast – phenotypic screen on post-Golgi transport, primary screen; inhibition, % at 10 µM; 98,000 tested, 0.9% active; post-Golgi transport phenotypic cell assay; AID 739, 2007;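 note: yeast cells grown in 1536-well plates; yeast grown about 18 h at 30C before absorbance read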
Each line names hits and unclear results; the compound was inactive in the other large screens. The list is not random: actives were taken first. Their share in the collection is about 32%. Cut-off read from the data, not from the text of the source, unless noted: active = inhibition above about 30%; inactive = the rest.

COC(=O)c1cc(C(=O)OC)n(Cc2ccc(Br)cc2)n1	CYP2C9 inh 58, CYP2C19 inh 91
CC1(C)CC(=O)C(C=NCC2CCN(C(=O)Nc3ccc(Cl)c(Cl)c3)CC2)=C(O)C1	PostGolgi ctrl 38.0
Cc1ccnc(NC(=O)CCC(=O)N(CC(=O)NC2CCCCC2)c2cccc(C)c2C)c1	CYP2C9 inh 56.0
COc1ccc(NC(=O)C2CCCN(S(=O)(=O)c3c(C)n[nH]c3C)C2)c(OC)c1 (stereo not given)	CYP2C19 inh 52.5
COc1ccc(COC(=O)C2=C(C)NC(=O)NC2c2ccc(O)c(OC)c2)cc1 (stereo not given)	CYP2C9 inh 62, CYP2C19 inh 70
CN(C(=O)c1cccnc1)c1nnc(-c2cnccn2)s1	none
COC(=O)c1cc(OC)c(OC)cc1NC(=O)CSc1nnnn1Cc1ccccc1	CYP2C9 inh 82, CYP2C19 inh 75, PostGolgi ctrl 38
Cc1cccc(C(=O)CC(=O)c2cc(Cl)ccc2O)c1	CYP2C9 inh 79, PostGolgi ctrl 64, PostGolgi yeast 50
O=C(NC1CC2CCC1C2)c1ccc(CN2CCOCC2)cc1 (stereo not given)	none
CCN(CC)S(=O)(=O)c1ccc2c(c1)nc(CCC(=O)OCC(=O)N1CCc3ccccc31)n2C	none
O=C(CNS(=O)(=O)c1ccccc1)NCc1ccccn1	none
O=C(NCCOC12CC3CC(CC(C3)C1)C2)c1cccc(Br)c1	CYP2C19 inh 72
CCOc1ccc(N(CC(=O)Nc2ccccc2)S(C)(=O)=O)cc1	CYP2C9 inh 70, CYP2C19 inh 88
CCn1c(SCCOc2ccc(Cl)cc2)nnc1-c1cccs1	CYP2C9 inh 90, CYP2C19 inh 96
O=C(CSc1nc2ccccc2c(=O)[nH]1)c1cccs1	CYP2C9 inh 66
COc1ccc(C(C(=O)NC2CCCC2)N(Cc2ccccc2)C(=O)CNC(=O)c2ccco2)cc1 (stereo not given)	none
CCc1ccc2[nH]c(=O)c(CN(Cc3nnnn3C3CCCC3)C3CCCCC3)cc2c1	CYP2C9 inh 82, CYP2C19 inh 76
COc1ccccc1CN(C(=O)c1ccco1)C(C(=O)NC1CCCC1)c1ccncc1 (stereo not given)	CYP2C19 inh 62.6
CCOC(=O)c1ccccc1NC(=O)CC1SC(=NC)N(C)C1=O (stereo not given)	none
O=C(NCc1nnc(SCC(=O)N2CCCC2)o1)c1c(F)cccc1Cl	none
CCCC(=O)Nc1ccc(NC(=O)CCc2ccccc2)cn1	PostGolgi yeast 30
O=C(Nc1cccc(S(=O)(=O)N2CCOCC2)c1)c1cc2c(s1)CCC2	CYP2C9 inh 97, CYP2C19 inh 52
CCOc1ccccc1CNC(=O)C1CCN(c2nc3ccccc3o2)CC1	none
O=C(NCC1CCCO1)c1onc(CSc2ccc(F)c(F)c2)c1C(=O)O (stereo not given)	none
CCC(C)[C@H](N)c1nnc(SCc2cccc(F)c2)o1 (stereo not given in full)	CYP2C19 inh 61.5
CCN(CC)C(=O)CSc1nnc(-c2ccccc2)n1N	none
CCOc1ccc(C(=O)CCc2nc3ccccc3s2)cc1	CYP2C9 inh 91, CYP2C19 inh 56
COc1cc(C2C(C(=O)OC(C)C)=C(C)Nc3[nH]c(=O)[nH]c(=O)c32)ccc1O (stereo not given)	CYP2C19 inh 82
Cc1ccc(N=C2NC(=O)C(CC(=O)O)S2)cc1 (stereo not given)	none
CCOC(=O)c1ccccc1NC(=O)c1ccc(N(C)S(C)(=O)=O)cc1	none
O=c1cc(CSc2nnc(-c3ccco3)o2)c2ccccc2[nH]1	none
Cc1oc(-c2ccccc2Cl)cc1-c1nn2c(-c3ccco3)nnc2s1	none (no result: PostGolgi ctrl, PostGolgi yeast)
COC(=O)CSc1ncnc2c1cnn2Cc1ccccc1	CYP2C19 inh 68
O=C1CC(N(C(=O)c2ccco2)c2cccc(Cl)c2)C(=O)N1c1cccc(Cl)c1 (stereo not given)	CYP2C9 inh 92, CYP2C19 inh 91
O=C(CC1(O)C(=O)Nc2cc(Cl)cc(Cl)c21)c1ccccc1O (stereo not given)	none (no result: CYP2C9 inh, CYP2C19 inh, CYP2C9 act, CYP2C19 act)
O=S(=O)(Nc1nc2ccccc2nc1NCC1CCCO1)c1cccs1 (stereo not given)	CYP2C9 inh 92.1
O=C1NC(c2ccco2)Nc2sc3c(c21)CCN(Cc1ccccc1)C3 (stereo not given)	CYP2C9 inh 69
Cc1cccc(C)c1NC(=O)CSc1nnc(CCCCCNC(=O)OC(C)(C)C)o1	CYP2C9 inh 73, CYP2C19 inh 50
CCC(C)(c1ccc(C=O)s1)c1ccc(C=O)s1	CYP2C9 inh 52
Cc1sc(-n2c(C)cc(/C=C3\SC(=S)NC3=O)c2C)c(C#N)c1C	none (no result: CYP2C9 inh, CYP2C19 inh, CYP2C9 act, CYP2C19 act)
CCn1c(SCC(=O)c2c[nH]c3ccccc23)nnc1-c1cccs1	CYP2C19 inh 70
O=C(Nc1cccnc1)C1(F)C(F)(F)C(F)(F)C(F)(F)C(F)(F)C1(F)F	none
CCOC(=O)N1CCN(S(=O)(=O)c2cc(Br)cc3c2N(C(C)=O)C(C)C3)CC1 (stereo not given)	CYP2C19 inh 64
Cc1cccn2c(=O)c3cc(C(N)=S)c(=N)n(CCCOC(C)C)c3nc12	CYP2C19 inh 86
CCC1=Nc2cc(C(=O)NCCCOC)ccc2Sc2ccccc21	CYP2C19 inh 54.4
Cc1noc(C)c1C(=O)NCCCc1ccccc1	CYP2C9 inh 53, CYP2C19 inh 53
O=C(O)C1C2C=CC3(CN(C/C=C/c4ccccc4)C(=O)C13)O2 (stereo not given)	none
Cc1cc(Cl)c(S(=O)(=O)NC(C(=O)O)c2ccccc2)cc1OCC(N)=O (stereo not given)	none
CC(C)C(=O)c1cn(CC(=O)N2CCCc3ccccc32)c2ccccc12	CYP2C9 inh 74
Cc1nc2cc(NC(=O)NCCC3=CCCCC3)ccc2o1	none
CCOc1ccccc1NS(=O)(=O)c1c(C)noc1C	CYP2C9 inh 71, CYP2C19 inh 75
C[C@@]12CC(=O)NC1N(C(=O)c1cccc(C(F)(F)F)c1)C(c1ccccc1OC(=O)c1cccc(C(F)(F)F)c1)C2 (stereo not given in full)	CYP2C9 inh 94
CC(C)CC(C(=O)NCC1CCCO1)N(C(=O)Cn1nnc(-c2ccc(F)cc2)n1)c1ccccc1F (stereo not given)	none
COc1ccc(C(c2nnnn2C(C)(C)C)N2CCN(c3nc4ccccc4s3)CC2)cc1 (stereo not given)	CYP2C9 inh 63
Cc1[nH]n(-c2ccc([N+](=O)[O-])cc2)c(=O)c1C=NCCN1CCN(C(=O)c2cccc(F)c2)CC1	none
CCc1ccc(NC(=O)CCn2c(=O)oc3ccccc32)cc1	CYP2C9 inh 58
COc1ccccc1-c1noc(-c2cccs2)n1	PostGolgi ctrl 32.1
COc1ccc(/C=C/C(O)=C2/C(=O)N(C)C3(C)CC2c2ccccc2O3)cc1 (stereo not given)	none
CC(=O)N1N=C(c2ccncc2)OC12CCCC2	none
CC(=O)Nc1ccc(NS(=O)(=O)c2cn(C)c(=O)n(C)c2=O)cc1	none
O=P1(O)C=C(c2ccccc2)NC(c2ccccc2)=C1	none
O=C(CSc1nnc(Cc2ccccc2)o1)NC1CC2CCC1C2 (stereo not given)	CYP2C19 inh 52
CC(C)c1ccc(CN(C(=O)C2COc3ccccc3O2)C2CCS(=O)(=O)C2)cc1 (stereo not given)	PostGolgi ctrl 63.1
C=CCN1N=C(c2ccc(Cl)s2)CSC1=O	CYP2C19 inh 72.5
Cn1nc(C(F)(F)F)c2cc(C(=O)Nc3ccc(Cl)cc3)sc21	none
